Reference: PubChem BioAssay (NCATS)
Results filed as inconclusive are left out. Activity calls are given as the source filed them. Unless noted, calls follow the shape of the dose curve; as a rule, active = well fitted curve in the direction sought with a large enough effect; inconclusive = small, poorly fitted or top-dose-only effect, or another doubt; inactive = no such curve, though single readings can be large; an effect the other way counts as inactive or inconclusive.

Key:
[1] = target: Peptidyl-prolyl cis-trans isomerase NIMA-interacting 1 (Homo sapiens) (UniProt Q13526); assay: qHTS Validation Assay to Find Inhibitors of Pin1 (AID 504536; active = well fitted inhibition curve with a large enough effect in the polarisation, with a control signal flat, not every such curve was filed as active; the % refers to the polarisation)
Outline: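 Fluorescence polarization competition: compounds (titration) displace HiFluor-488-labeled Pin1-1b peptide from Pin1 (0.3 uM final) in pH 7.5 HEPES buffer with DTT, 10 min at room temperature; %Activity normalized to no-enzyme wells, curves fitted.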

[2] = target: Phosphoglycerate kinase, glycosomal (Trypanosoma brucei brucei) (UniProt P07378); assay: qHTS Validation Assay to Find Inhibitors of Phosphoglycerate Kinase (AID 504547); also: potency is read from the fitted curve at half-maximal effect
Outline: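 Inhibition of the enzyme is judged by a Kinase-Glo Plus luminescent signal following a one-hour incubation at room temperature. Because 1,3-BPG is unstable, it is made in situ by GAPDH at 100nM final; no-PGK wells define the baseline.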

[3] = target: phosphoglycerate mutase (Leishmania major) (UniProt Q4Q090); assay: qHTS Validation Assay to Find Inhibitors of Phosphoglycerate Mutase (AID 504548); settings: Potency: inhibition qHTS; also: potency is read from the fitted curve at half-maximal effect
Outline: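 Inhibition of L. major PGAM was assessed by Kinase-GloPlus luminescence following a 45-minute room-temperature reaction with enzyme at 1.25nM final.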

[4] = Inducers of the Endoplasmic Reticulum Stress Response (ERSR) in human glioma: Validation (AID 504836)
Outline: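 ERSR induction read as luciferase luminescence (Bright-Glo, 10 min at room temperature) in stably transfected human U87-MG glioma cells exposed to compounds for 16 h, using GRP78 as sensor.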

[5] = target: Ubiquitin carboxyl-terminal hydrolase 1 (Homo sapiens) (UniProt O94782); assay: Inhibitors of USP1/UAF1: Pilot qHTS (AID 504865); also: nearly all actives have a fitted effect of over 35% in size; also: potency is read from the fitted curve at half-maximal effect
Outline: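 1nM USP1/UAF1 + cpd, 15 min RT; start w/ Ub-Rho 150nM final; kinetic FL 480/540 nm, 6 reads q60 s. Buffer 50mM HEPES pH 7.8, 0.5mM EDTA, 1mM TCEP, 0.01% Tween-20, 0.1 mg/ml BSA.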

[6] = qHTS for Inhibitors of ATXN expression: Validation (AID 588378); also: nearly all actives have a fitted effect of over 75% in size; also: potency is read from the fitted curve at half-maximal effect
Outline: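 Cells: HEK293-ATXN2-FFLuc, phenol-red free DMEM, 2 h attachment. Compound pin-transfer, 24 h, 37 degrees C, 5% CO2. CellTiter-Fluor 30 min, Ex405/Em525; Bright-Glo 5 min, luminescence 2 s exposure.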

[7] = qHTS for Inhibitors of ATXN expression: Validation of Cytotoxic Assay (AID 588349);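 also: cells exposed to compound for 72 hr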
Outline: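 HEK293, compound dose series, 72 hr / 37 degrees C; viability via CellTiter Glo (intracellular ATP).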

[8] = target: DNA dC->dU-editing enzyme APOBEC-3G (Homo sapiens) (UniProt Q9HC16); assay: qHTS for inhibitors of Vif-A3G interactions: Validation (AID 588379)
Outline: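 HeLa cells stably expressing Vif and A3G-eYFP, 700 cells/well, incubated overnight at 37 deg C, then exposed to compound overnight at 37 deg C. Inhibition of Vif-mediated degradation read as increased yellow fluorescence (Ex 488/Em 500-530) by laser-scanning cytometry.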

Measured: Potency

phosphoglycerate mutase (Leishmania major), sequence (Q4Q090 1-553): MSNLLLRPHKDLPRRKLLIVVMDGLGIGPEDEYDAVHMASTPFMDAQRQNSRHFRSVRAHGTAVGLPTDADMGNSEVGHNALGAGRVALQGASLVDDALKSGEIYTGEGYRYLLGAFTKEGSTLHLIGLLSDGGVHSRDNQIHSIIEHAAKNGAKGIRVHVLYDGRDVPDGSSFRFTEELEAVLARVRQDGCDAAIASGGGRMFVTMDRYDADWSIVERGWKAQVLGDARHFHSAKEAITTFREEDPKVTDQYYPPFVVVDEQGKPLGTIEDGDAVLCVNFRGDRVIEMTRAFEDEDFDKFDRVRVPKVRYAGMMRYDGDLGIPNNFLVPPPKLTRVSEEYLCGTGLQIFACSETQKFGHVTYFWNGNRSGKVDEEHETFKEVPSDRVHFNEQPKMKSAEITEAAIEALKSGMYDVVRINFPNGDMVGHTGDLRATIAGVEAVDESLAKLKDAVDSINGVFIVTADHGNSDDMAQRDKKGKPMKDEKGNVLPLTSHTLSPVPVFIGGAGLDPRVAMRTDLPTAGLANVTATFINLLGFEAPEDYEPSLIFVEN
Peptidyl-prolyl cis-trans isomerase NIMA-interacting 1 (Homo sapiens), sequence (Q13526 whole entry, looked up): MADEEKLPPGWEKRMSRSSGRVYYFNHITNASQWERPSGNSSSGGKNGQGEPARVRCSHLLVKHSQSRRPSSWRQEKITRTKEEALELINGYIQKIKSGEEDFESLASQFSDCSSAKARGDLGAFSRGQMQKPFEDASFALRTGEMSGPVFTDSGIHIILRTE
Ubiquitin carboxyl-terminal hydrolase 1 (Homo sapiens), sequence (O94782 whole entry, looked up): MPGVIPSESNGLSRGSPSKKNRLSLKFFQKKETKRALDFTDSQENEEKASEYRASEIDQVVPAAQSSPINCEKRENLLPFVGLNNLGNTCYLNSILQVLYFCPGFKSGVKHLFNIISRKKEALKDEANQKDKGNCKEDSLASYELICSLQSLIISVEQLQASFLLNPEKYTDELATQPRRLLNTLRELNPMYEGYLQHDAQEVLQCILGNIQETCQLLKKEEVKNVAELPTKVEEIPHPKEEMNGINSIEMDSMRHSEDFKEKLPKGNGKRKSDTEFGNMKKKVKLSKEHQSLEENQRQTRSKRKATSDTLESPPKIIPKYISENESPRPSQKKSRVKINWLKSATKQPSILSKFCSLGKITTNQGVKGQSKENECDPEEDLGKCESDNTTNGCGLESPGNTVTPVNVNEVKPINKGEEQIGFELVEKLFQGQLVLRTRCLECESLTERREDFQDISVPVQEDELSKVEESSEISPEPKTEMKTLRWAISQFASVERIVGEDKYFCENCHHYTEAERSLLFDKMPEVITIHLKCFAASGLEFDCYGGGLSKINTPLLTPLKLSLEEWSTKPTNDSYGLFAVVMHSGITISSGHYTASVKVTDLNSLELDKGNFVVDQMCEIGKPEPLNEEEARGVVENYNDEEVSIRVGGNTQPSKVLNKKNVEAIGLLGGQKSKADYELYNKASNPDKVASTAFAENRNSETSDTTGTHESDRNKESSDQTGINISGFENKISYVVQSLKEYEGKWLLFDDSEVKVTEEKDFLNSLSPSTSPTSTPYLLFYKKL
Phosphoglycerate kinase, glycosomal (Trypanosoma brucei brucei), sequence (P07378 whole entry, looked up): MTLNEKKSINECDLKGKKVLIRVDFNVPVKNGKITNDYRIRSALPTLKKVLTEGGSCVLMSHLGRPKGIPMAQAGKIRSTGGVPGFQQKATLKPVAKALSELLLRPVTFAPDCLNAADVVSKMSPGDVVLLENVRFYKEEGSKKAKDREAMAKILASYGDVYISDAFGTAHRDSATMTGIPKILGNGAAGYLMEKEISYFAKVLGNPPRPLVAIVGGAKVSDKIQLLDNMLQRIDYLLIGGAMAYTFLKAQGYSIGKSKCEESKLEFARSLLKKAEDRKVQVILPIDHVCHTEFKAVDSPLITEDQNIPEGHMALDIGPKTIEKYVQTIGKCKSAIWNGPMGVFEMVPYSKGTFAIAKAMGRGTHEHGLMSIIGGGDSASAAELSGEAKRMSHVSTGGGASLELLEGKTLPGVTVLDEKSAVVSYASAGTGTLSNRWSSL
DNA dC->dU-editing enzyme APOBEC-3G (Homo sapiens), sequence (Q9HC16 whole entry, looked up): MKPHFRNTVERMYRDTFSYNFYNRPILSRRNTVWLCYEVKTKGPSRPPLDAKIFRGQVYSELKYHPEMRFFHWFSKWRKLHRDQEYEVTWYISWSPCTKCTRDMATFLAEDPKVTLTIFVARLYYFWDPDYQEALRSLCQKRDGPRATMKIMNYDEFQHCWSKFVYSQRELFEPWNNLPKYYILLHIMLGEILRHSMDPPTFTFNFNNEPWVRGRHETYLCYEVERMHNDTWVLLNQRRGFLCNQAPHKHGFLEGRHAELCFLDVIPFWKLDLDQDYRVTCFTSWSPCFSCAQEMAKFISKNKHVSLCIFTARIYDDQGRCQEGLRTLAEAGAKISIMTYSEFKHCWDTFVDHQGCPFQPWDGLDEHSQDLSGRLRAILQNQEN

O=c1c2ccccc2[se]n1-c1ccccc1
active: [3] 7.57 µM
not listed: [7] | [8]
inactive: all other assays above

CCCCCCCCCCCCCC(=O)O[C@@H]1[C@@H](C)[C@@]2(O)[C@@H](C=C(CO)C[C@@]3(O)C(=O)C(C)=C[C@@H]23)C2C(C)(C)[C@@]21OC(C)=O (stereo not given in full)
not listed: [5] | [8]
inactive: all other assays above

C[N+]1(C)CCOC(O)(c2ccc(-c3ccc(C4(O)C[N+](C)(C)CCO4)cc3)cc2)C1 (stereo not given)
not listed: [8]
inactive: all other assays above

COc1ccc2c(c1O)-c1cccc3c1[C@@H](C2)N(C)CC3
not listed: [7] | [8]
inactive: all other assays above

C[C@@H]1O[C@@H](O[C@H]2C[C@@H](O)[C@]3(CO)[C@@H]4C(CC[C@]3(O)C2)[C@@]2(O)CC[C@H]([C@@H]3COC(=O)C3)[C@@]2(C)C[C@H]4O)[C@H](O)[C@H](O)[C@H]1O (stereo not given in full)
active: [6] 1.78 µM
not listed: [7] | [8]
inactive: all other assays above

CC1(C(=O)O)C2CCC(O2)C1(C)C(=O)O (stereo not given)
active: [6] 7.94 µM
not listed: [7] | [8]
inactive: all other assays above

CC(N)c1cccc(Cl)c1Cl (stereo not given)
not listed: [8]
inactive: all other assays above

CCCN(CCC)C1CCc2cccc(O)c2C1 (stereo not given)
not listed: [1] | [8]
inactive: all other assays above

CN(N=O)c1cc(O)ccc1O
active: [6] 28.2 µM
inactive: [1] | [3] | [4] | [5]

NCC(CP(=O)(O)O)c1ccc(Cl)cc1 (stereo not given)
not listed: [1] | [8]
inactive: all other assays above

CCCn1c(=O)c2[nH]c(C3CCCC3)nc2n(CCCOC(=O)c2ccc(S(=O)(=O)F)cc2)c1=O
not listed: [1] | [8]
inactive: all other assays above

CCCN1CC[C@@H]2c3cc(O)ccc3CC[C@@H]21
not listed: [1] | [8]
inactive: all other assays above

CC(N)[C@H](O)c1ccc(O)c(O)c1 (stereo not given in full)
active: [2] 7.57 µM
not listed: [1] | [8]
inactive: all other assays above

C#CCN[C@H](C)Cc1ccccc1
not listed: [1] | [8]
inactive: all other assays above

N#C/C(=C/c1ccc(O)c(O)c1)C(N)=S
inactive: [1] | [3] | [4] | [5] | [6]

CCS(=O)(=O)Nc1cccc(C(=C2CCCCC2)c2cnc[nH]2)c1
not listed: [1] | [8]
inactive: all other assays above

CCCN(CCC)CCc1c[nH]c2ccc(C(N)=O)cc12
inactive: [2] | [3] | [4] | [5] | [6]

N#CCCN
not listed: [1] | [8]
inactive: all other assays above

NC(N)=Nc1ccc2[nH]c3c(c2c1)C[C@@]1(O)[C@H]2Cc4ccc(O)c5c4[C@@]1(CCN2CC1CC1)[C@H]3O5
active: [5] 79.4 µM
inactive: [2] | [3] | [4]

C[C@H](N)CN1CCc2ccc(Br)cc21
inactive: [2] | [3] | [4] | [5]
active: [6] 15.8 µM

COc1cc(CC(C)N)c(OC)cc1I (stereo not given)
inactive: [2] | [3] | [4] | [5]

C=CCN1C[C@@H](C)N([C@H](c2ccc(C(=O)N(CC)CC)cc2)c2cccc(OC)c2)C[C@@H]1C
not listed: [1] | [8]
inactive: all other assays above

Cc1sc2ccccc2c1CC1=NCCN1
inactive: [1] | [2] | [4] | [5] | [7]

C=CCN1CC[C@]23c4c5ccc(O)c4O[C@@H]2/C(=N/N=C2\CC[C@@]4(O)C6Cc7ccc(O)c8c7[C@@]4(CCN6CC=C)[C@@H]2O8)CC[C@@]3(O)C1C5
inactive: [2] | [3] | [4] | [5]
active: [6] 20 µM

CCCN(CCC)C1Cc2cc(OC)c(OC)cc2C1
not listed: [1]
inactive: all other assays above

CO[C@H]1CC=C2CCN3CCC4=C(CC(=O)OC4)[C@]23C1
not listed: [1] | [8]
inactive: all other assays above

CC(C)NP(=O)(NC(C)C)OP(=O)(NC(C)C)NC(C)C
not listed: [1] | [8]
inactive: all other assays above
